Screening results (PubChem)
Only some compounds are listed: those with a hit (about 4.6% of all), similar ones and a draw of the others.
ADAM17 inh – inhibits human ADAM17; inhibition, % at 6.95 µM; 370,000 compounds, 0.83% hits; recombinant ADAM17, EDANS/DABCYL FRET peptide cleavage;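 active = inhibition above the mean of compounds lying between control limits plus 3 SD, set per campaign, cut at about 8.5% in these data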
KLK7 zymogen act – activates the human kallikrein-7 zymogen; AID 652039; P49862; 370,000 compounds, 0.9% hits; activation, % at 7 µM; purified proKLK7, EDANS-DABCYL substrate fluorescence; 100% is mature enzyme control, 0% vehicle;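 active = activation above the mean of all tested compounds plus 3 SD, computed per campaign excluding outliers beyond control limits, cut at about 13% in these data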
FAS TE block – inhibitors of human fatty acid synthase thioesterase domain; P49327; recombinant FAS-TE, OMFH fluorogenic substrate, fluorescence endpoint; inhibition, % at 15 µM; 360,000 compounds, 0.67% hits; AID 602261;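 active = compounds whose normalised, plate-corrected inhibition of enzyme fluorescence in the single-dose primary screen is 50% or more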
NR3A LBD binder – modulators (binders) of human NR3A ligand-binding domain; NR3A LBD differential scanning fluorimetry, Tm shift; 0% = protein alone, 100% = glycine-bound protein; Tm shift relative to glycine control, % at 25 µM; 340,000 compounds, 2.5% hits; AID 1259313;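 active = melting temperature shift of at least 10% of the positive control shift, at one fixed dose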
ADAM10 inh – inhibits human ADAM10; AID 720582; recombinant ADAM10, EDANS/DABCYL FRET peptide cleavage, 3 h; inhibition, % at 7 µM; 370,000 compounds, 0.62% hits; O14672;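 active = inhibition above a per-campaign cutoff equal to the mean of compounds falling between control-based bounds plus 3 SD, cut at about 20% in these data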
Target sequence (O14672 214-748 limits assumed): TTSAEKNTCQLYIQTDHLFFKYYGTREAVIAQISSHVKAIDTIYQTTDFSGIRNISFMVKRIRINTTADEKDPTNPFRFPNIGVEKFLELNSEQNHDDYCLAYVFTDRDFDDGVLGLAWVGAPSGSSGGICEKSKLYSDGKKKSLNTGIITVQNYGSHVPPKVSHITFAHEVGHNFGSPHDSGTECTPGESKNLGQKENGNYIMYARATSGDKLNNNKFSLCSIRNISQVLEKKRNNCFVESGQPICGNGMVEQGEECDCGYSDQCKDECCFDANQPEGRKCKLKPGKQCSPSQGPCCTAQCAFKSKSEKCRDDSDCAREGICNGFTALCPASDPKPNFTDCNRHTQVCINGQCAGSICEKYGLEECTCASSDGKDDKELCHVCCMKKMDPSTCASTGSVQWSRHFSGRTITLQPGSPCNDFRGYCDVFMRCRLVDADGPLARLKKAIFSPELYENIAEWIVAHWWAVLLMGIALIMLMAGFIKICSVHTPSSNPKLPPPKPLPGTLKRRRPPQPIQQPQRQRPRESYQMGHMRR
KLK7 act conf – confirmation of human kallikrein-7 zymogen activators. shares compounds with KLK7 zymogen act. purified proKLK7, EDANS-DABCYL substrate fluorescence; scaled: vehicle 0, mature enzyme 100. activation, % at 7 µM. 3,200 compounds, 68% hits;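 active = activation, as change over the incubation, above the mean of all tested compounds plus 3 SD, cut at about 13% in these data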
EDANS-DABCYL int – counter-screen for kallikrein-7 activators: EDANS-DABCYL optical interference; 3,200 compounds, 80% hits; AID 686952; activation, % at 7 µM; EDANS-DABCYL substrate fluorescence interference, no enzyme, 4 h; solvent 0%, active enzyme control 100%; shares compounds with KLK7 zymogen act;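 active = activation above the all-compound mean plus 3 SD, ignoring values outside control-based bounds, cut at about 4.8% in these data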;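 note: value is the 4 h activation minus the activation read at time zero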
EDANS interf – EDANS fluorescence interference in dose response, no enzyme; shares compounds with KLK7 zymogen act; EDANS-DABCYL peptide fluorescence interference; EC50, µM; 250 compounds, 20% hits;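 active = compounds that raise the fluorescence signal in this interference counterscreen, with EC50 at or below 10 µM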;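 note: intact quenched peptide substrate alone read at 355 nm excitation and 520 nm emission; signal is fluorescence gain from T0 to T4 after four hours at room temperature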
Of the large screens only hits and unclear results are named; the others gave an inactive call (follow-up assays come after a bar, where shown).

COC(=O)c1ccc(-n2c(C)cc(C(=O)COC(=O)CC3Sc4ccccc4NC3=O)c2C)cc1 (stereo unspecified)	none
CCCN1C(=O)c2ccccc2NC1c1ccc(O)c(OCC)c1 (stereo unspecified)	KLK7 zymogen act 14 | KLK7 act conf inactive | EDANS-DABCYL int 6.7
CCc1cc2c(=O)c(-c3ccc4c(c3)OCCO4)coc2c(CN2CCCCC2C)c1O (stereo unspecified)	KLK7 zymogen act 16 | KLK7 act conf inactive | EDANS-DABCYL int inactive
O=S1(=O)c2c(cccc2N2CCSCC2)Oc2ccccc2CN1Cc1cn(Cc2ccc(C(F)(F)F)cc2)nn1	none (no result: FAS TE block, NR3A LBD binder)
CC(=O)c1cc(-c2ccc(-c3ccccc3)c(F)c2)c(=O)n2c1CCC2	none (no result: FAS TE block, NR3A LBD binder)
CCOC(=O)c1nn(-c2ccccc2)c(C(=O)OCC)c1N	KLK7 zymogen act 18.5 | KLK7 act conf inactive | EDANS-DABCYL int 10.8
Cc1cc(N2CCN(C)CC2)n2cc(-c3ccc(F)cc3)nc2n1	KLK7 zymogen act 32.3 | KLK7 act conf inactive | EDANS-DABCYL int 6.5
Cc1ccc(NC(=O)Cn2c(/C=C/c3ccccc3)nc3ccccc32)cc1C	KLK7 zymogen act 29 | KLK7 act conf 49 | EDANS-DABCYL int 43
Cc1c(C)c2cc(Cl)c(O)c(CN3CCCC(C)C3)c2oc1=O (stereo unspecified)	KLK7 zymogen act 42 | KLK7 act conf 69 | EDANS-DABCYL int 73
CCCCN(C)C(=O)c1ccc2c(c1)NC(=O)C(C)(C)O2	none (no result: FAS TE block, NR3A LBD binder)
C=CCn1c(=N)c(C(=O)NCCCOC)cc2c(=O)n3ccccc3nc21	KLK7 zymogen act 136.4 | KLK7 act conf 56.8 | EDANS-DABCYL int 66.8
CCOC(=O)CC[C@@]1(C(=O)OCC)C[C@@H](CC(=O)N2CCOCC2)C(=O)N2CCCC=C21	none (no result: FAS TE block, NR3A LBD binder)
COC(=O)c1ccc(C2C(C#N)=C(C)NC3=C2C(=O)CC(C)(C)C3)cc1 (stereo unspecified)	KLK7 zymogen act 36.0 | KLK7 act conf 43.1 | EDANS-DABCYL int 29.8 | EDANS interf inactive
Cc1ccc(-n2c(SCC(=O)N/N=C/C=C\c3ccco3)nnc2-c2ccccc2)cc1	none (no result: FAS TE block, NR3A LBD binder)
CC(C)N(C(=O)[C@H]1C[C@H](CC(=O)NC(C)(C)C)C(=O)N2CCc3c([nH]c4cc(-c5ccco5)ccc34)[C@]12C)C(C)C	KLK7 zymogen act 20.4 | KLK7 act conf inactive | EDANS-DABCYL int 19.6
Cc1c(Cl)cccc1N1C(=O)CC(N(O)c2ccccc2)C1=O (stereo unspecified)	KLK7 zymogen act 759 | KLK7 act conf 676 | EDANS-DABCYL int 671
CCN(CC)c1ccc(/C=N/NC(=O)c2cccc(S(=O)(=O)Nc3ccccc3OC)c2)cc1	none
O=C(C1CC1)n1ccc2ccc(-c3ccc4ccn(Cc5ccccc5)c4c3)cc21	none (no result: FAS TE block, NR3A LBD binder)
COC1=C(OC)C(=O)C(CCCCCCCCCCO)=C(C)C1=O	none (no result: NR3A LBD binder)
CC(C)n1c(=NC(=O)c2ccco2)c(C#N)cc2c(=O)n3ccccc3cc21	KLK7 zymogen act 45.2 | KLK7 act conf 21.6 | EDANS-DABCYL int 18.8
O=C(c1ccncc1F)N1CCC(n2nnc3ncccc32)CC1	none (no result: FAS TE block, NR3A LBD binder)
CCn1c(=O)c2cc(C(=O)NCCN(C)C)sc2c2ccccc21	KLK7 zymogen act 35 | KLK7 act conf inactive | EDANS-DABCYL int 6.0
Cc1cccc(Cn2cc(COC(=O)NCC(C)C)nn2)c1	none (no result: FAS TE block, NR3A LBD binder)
COc1ccc(-c2c(C)oc3c(CN4CCOCC4)c(O)ccc3c2=O)cc1	KLK7 zymogen act 67 | KLK7 act conf 24 | EDANS-DABCYL int 32
O=C1C(C2=NC(c3ccccn3)C3C(=O)N(c4ccccc4)C(=O)C23)=C(O)c2ccccc21 (stereo unspecified)	KLK7 zymogen act 24.5 | KLK7 act conf inactive | EDANS-DABCYL int inactive
O=C(Nc1ncc2c(n1)-c1ccccc1OC2)c1ccc(F)cc1	KLK7 zymogen act 32.0 | KLK7 act conf 14.7 | EDANS-DABCYL int 11.7 | EDANS interf inactive
O=C(COC(=O)C1(c2ccccc2F)CCCC1)NCc1ccc2c(c1)OCO2	none
